In the supplement of paper PMC10849652:
The full data set covers some 8,800 targets. This sample favours those with a hit. About 0.5% of all pairs of compound and target were hits.

Experiments:
Experiment in all cases: log2 fold change, soluble protein after heating vs DMSO (PISA); higher = thermal stabilisation; K562 lysate, 10 uM; active = over 0.2 and 3.5 SD of the protein, either way, in both replicates (recomputed)
vemurafenib = compound: CCCS(=O)(=O)Nc1ccc(F)c(C(=O)c2c[nH]c3ncc(-c4ccc(Cl)cc4)cc23)c1F [vemurafenib]
In short: (§1)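 Log-two fold change in thermal stability relative to solvent controls is reported from duplicates. For each sample, crude K562 extract from dounce-homogenised pellets in PBS pH 7.4 with 1 mM MgCl2, at 1 mg/mL protein, was treated with 10 μM compound for 30 min. Aliquots heated for 3 min across 48°C-58°C were pooled, brought to 0.5% NP-40 at 4°C and cleared at 21,000xg for 90 min. The supernatant was quantified by TMTpro 16plex LC-MS/MS with channel sums equalised.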

[1] = compound: CCCS(=O)(=O)Nc1ccc(F)c(C(=O)c2c[nH]c3ncc(Cl)cc23)c1F
In short: as §1

barasertib = compound: CCN(CCCOc1ccc2c(Nc3cc(CC(=O)Nc4cccc(F)c4)[nH]n3)ncnc2c1)CCOP(=O)(O)O [barasertib]
In short: as §1

[2] = compound: CC[C@@H]1C(=O)N(C)c2cnc(Nc3ccc(C(=O)NC4CCN(C)CC4)cc3OC)nc2N1C1CCCC1
In short: as §1

volasertib = compound: CC[C@@H]1C(=O)N(C)c2cnc(Nc3ccc(C(=O)N[C@H]4CC[C@H](N5CCN(CC6CC6)CC5)CC4)cc3OC)nc2N1C(C)C [volasertib]
In short: as §1

[3] = compound: CCn1c(C(=O)N(C2CC2)C2CC2)cc2c3c(ncn3C)c(Nc3cc(C)n(C)n3)nc21
In short: as §1

[4] = compound: CCn1cc(-c2ccnc3[nH]c(-c4cccc(CN(C)C)c4)cc23)c(-c2ccc(NC(=O)N(C)C)cc2)n1
In short: as §1

[5] = compound: CN1CCC(CNc2ccc3ncc(-c4cccc(OC(F)(F)F)c4)n3n2)CC1
In short: as §1

saracatinib = compound: CN1CCN(CCOc2cc(OC3CCOCC3)c3c(Nc4c(Cl)ccc5c4OCO5)ncnc3c2)CC1 [saracatinib]
In short: as §1

sotrastaurin = compound: CN1CCN(c2nc(C3=C(c4c[nH]c5ccccc45)C(=O)NC3=O)c3ccccc3n2)CC1 [sotrastaurin]
In short: as §1

alvocidib = compound: CN1CC[C@H](c2c(O)cc(O)c3c(=O)cc(-c4ccccc4Cl)oc23)[C@H](O)C1 [alvocidib]
In short: as §1

Tubastatin A = compound: CN1CCc2c(c3ccccc3n2Cc2ccc(C(=O)NO)cc2)C1 [Tubastatin A]
In short: as §1

[6] = compound: CNC(=O)C1=CC=CC=C1NC2=NC(=NC=C2Cl)NC3=C(C=C(C=C3)N4CCOCC4)OC
In short: as §1

defactinib = compound: CNC(=O)c1ccc(Nc2ncc(C(F)(F)F)c(NCc3nccnc3N(C)S(C)(=O)=O)n2)cc1 [defactinib]
In short: as §1

[7] = compound: CNc1nc(-c2ccc3c(N)n[nH]c3c2)cc(N2C[C@@H](C(=O)NC3CCCCC3)CC[C@H]2C)n1
In short: as §1

encorafenib = compound: COC(=O)N[C@@H](C)CNc1nccc(-c2cn(C(C)C)nc2-c2cc(Cl)cc(NS(C)(=O)=O)c2F)n1 [encorafenib]
In short: as §1

[8] = compound: COC(=O)[C@H](CCSC)NC(=O)C1=C(C=C(C=C1)NC[C@H](CS)N)C2=CC=CC=C2
In short: as §1

alisertib = compound: COc1cc(Nc2ncc3c(n2)-c2ccc(Cl)cc2C(c2c(F)cccc2OC)=NC3)ccc1C(=O)O [alisertib]
In short: as §1

[9] = compound: COc1cc2nc(-c3cc(F)ccc3O)nc(N[C@@H]3CNC[C@H]3C(C)(C)O)c2cc1OC
In short: as §1

gefitinib = compound: COc1cc2ncnc(Nc3ccc(F)c(Cl)c3)c2cc1OCCCN1CCOCC1 [gefitinib]
In short: as §1

Measured: log2 fold change

TTF2 (UniProt Q9UNY4)
inactive: vemurafenib 0.008 | [1] 0.037 | barasertib 0.027 | [2] -0.028 | volasertib 0.022 | [3] 0.003 | [4] -0.003 | [5] -0.026 | saracatinib 0.025 | sotrastaurin 0.024 | alvocidib -0.018 | Tubastatin A -0.055 | [6] 0.05 | defactinib 0.069 | [7] 0.005 | encorafenib -0.018 | [8] -0.01 | alisertib 0.005 | [9] 0.056 | gefitinib 0.002

TCP11L1 (UniProt Q9NUJ3)
Sequence of UniProt Q9NUJ3 (Q9NUJ3 whole entry, looked up): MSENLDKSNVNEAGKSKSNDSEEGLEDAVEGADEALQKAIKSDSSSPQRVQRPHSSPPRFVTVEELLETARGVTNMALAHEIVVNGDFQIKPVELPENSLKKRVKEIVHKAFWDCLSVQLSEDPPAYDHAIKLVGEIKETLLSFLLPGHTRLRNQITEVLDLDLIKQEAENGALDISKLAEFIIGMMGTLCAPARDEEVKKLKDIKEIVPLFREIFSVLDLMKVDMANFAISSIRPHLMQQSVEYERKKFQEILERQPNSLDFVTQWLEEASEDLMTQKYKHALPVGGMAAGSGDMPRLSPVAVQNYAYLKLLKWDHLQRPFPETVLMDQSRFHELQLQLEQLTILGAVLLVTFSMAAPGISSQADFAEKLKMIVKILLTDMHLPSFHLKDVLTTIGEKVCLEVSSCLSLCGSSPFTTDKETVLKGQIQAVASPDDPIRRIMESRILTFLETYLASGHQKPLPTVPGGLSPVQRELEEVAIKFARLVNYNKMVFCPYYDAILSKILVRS
inactive: vemurafenib -0.078 | [1] 0.014 | barasertib 0.038 | [2] 0.045 | volasertib -0.054 | [3] 0.009 | [4] -0.244 | [5] 0.097 | saracatinib -0.007 | sotrastaurin 0.009 | alvocidib -0.098 | Tubastatin A -0.006 | [6] 0.029 | defactinib 0.023 | [7] -0.064 | encorafenib 0.006 | [8] -0.064 | alisertib -0.022 | [9] 0.032 | gefitinib -0.001

TRAPPC6A isoform 2 (UniProt O75865)
Sequence of UniProt O75865 (O75865 whole entry, looked up): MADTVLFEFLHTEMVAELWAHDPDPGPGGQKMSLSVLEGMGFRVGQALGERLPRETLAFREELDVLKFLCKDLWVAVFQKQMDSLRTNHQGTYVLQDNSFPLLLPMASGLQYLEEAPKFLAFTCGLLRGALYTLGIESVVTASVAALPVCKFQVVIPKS
active: [2] -0.288
inactive: vemurafenib -0.144 | [1] 0.027 | barasertib -0.001 | volasertib -0.035 | [3] -0.072 | [4] -0.228 | [5] -0.096 | saracatinib 0.001 | sotrastaurin -0.042 | alvocidib 0.059 | Tubastatin A -0.006 | [6] 0.011 | defactinib -0.026 | [7] -0.017 | encorafenib -0.142 | [8] -0.027 | alisertib -0.052 | [9] 0 | gefitinib -0.043

TPD52L2 isoform 7 (UniProt O43399)
Sequence of UniProt O43399 (O43399 whole entry, looked up): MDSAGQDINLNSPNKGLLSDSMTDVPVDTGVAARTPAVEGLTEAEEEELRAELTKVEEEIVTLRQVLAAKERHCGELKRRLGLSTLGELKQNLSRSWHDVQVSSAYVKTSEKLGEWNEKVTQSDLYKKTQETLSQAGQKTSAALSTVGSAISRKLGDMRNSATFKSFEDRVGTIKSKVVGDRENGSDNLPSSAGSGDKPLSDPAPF
inactive: vemurafenib -0.02 | [1] -0.033 | barasertib 0.045 | [2] 0.048 | volasertib 0.017 | [3] 0.011 | [4] -0.14 | [5] 0.207 | saracatinib 0.003 | sotrastaurin 0.034 | alvocidib -0.043 | Tubastatin A 0.062 | [6] -0.005 | defactinib 0.023 | [7] 0.086 | encorafenib -0.026 | [8] 0.008 | alisertib -0.01 | [9] 0.037 | gefitinib 0.02

TLE3 isoform 4 (UniProt Q04726)
Sequence of UniProt Q04726 (Q04726 whole entry, looked up): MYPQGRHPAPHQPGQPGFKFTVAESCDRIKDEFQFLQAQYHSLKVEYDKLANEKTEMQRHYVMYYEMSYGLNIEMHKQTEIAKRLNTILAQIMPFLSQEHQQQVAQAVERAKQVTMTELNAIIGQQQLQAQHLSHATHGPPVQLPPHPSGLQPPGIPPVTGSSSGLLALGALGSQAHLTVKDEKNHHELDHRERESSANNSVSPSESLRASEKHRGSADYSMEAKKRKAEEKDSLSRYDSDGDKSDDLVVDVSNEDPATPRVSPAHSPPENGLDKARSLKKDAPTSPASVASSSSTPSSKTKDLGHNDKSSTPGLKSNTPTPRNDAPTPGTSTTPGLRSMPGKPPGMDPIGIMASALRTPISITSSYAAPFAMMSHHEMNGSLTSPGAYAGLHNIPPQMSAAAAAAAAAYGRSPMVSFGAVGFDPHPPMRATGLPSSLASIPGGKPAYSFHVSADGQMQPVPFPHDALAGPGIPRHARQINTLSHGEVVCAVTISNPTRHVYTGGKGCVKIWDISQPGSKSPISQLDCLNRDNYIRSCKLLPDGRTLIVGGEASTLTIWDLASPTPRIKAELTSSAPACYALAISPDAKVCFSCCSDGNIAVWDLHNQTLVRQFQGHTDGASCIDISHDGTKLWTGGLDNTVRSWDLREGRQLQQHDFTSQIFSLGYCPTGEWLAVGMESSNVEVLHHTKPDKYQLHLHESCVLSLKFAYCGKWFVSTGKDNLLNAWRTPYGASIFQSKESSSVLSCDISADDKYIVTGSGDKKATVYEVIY
inactive: vemurafenib 0.009 | [1] 0.01 | barasertib 0.005 | [2] 0.065 | volasertib 0.021 | [3] 0.027 | [4] -0.001 | [5] 0.01 | saracatinib 0.017 | sotrastaurin -0.017 | alvocidib 0.023 | Tubastatin A 0.002 | [6] -0.013 | defactinib 0.004 | [7] 0.024 | encorafenib 0.014 | [8] -0.019 | alisertib -0.016 | [9] 0.002 | gefitinib -0.037

TMEM70 (UniProt Q9BUB7)
Sequence of UniProt Q9BUB7 (Q9BUB7 whole entry, looked up): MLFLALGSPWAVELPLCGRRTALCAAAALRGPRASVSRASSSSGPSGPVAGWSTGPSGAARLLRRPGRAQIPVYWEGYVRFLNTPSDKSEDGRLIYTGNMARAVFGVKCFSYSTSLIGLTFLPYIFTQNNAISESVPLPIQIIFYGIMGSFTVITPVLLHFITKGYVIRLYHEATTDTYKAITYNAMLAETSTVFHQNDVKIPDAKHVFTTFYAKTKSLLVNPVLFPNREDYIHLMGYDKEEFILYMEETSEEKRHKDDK
active: [4] -0.378
inactive: vemurafenib -0.016 | [1] 0.029 | barasertib 0.063 | [2] -0.072 | volasertib -0.004 | [3] -0.027 | [5] 0.027 | saracatinib 0.023 | sotrastaurin 0.122 | alvocidib -0.037 | Tubastatin A -0.015 | [6] -0.025 | defactinib -0.001 | [7] -0.056 | encorafenib 0.021 | [8] -0.002 | alisertib 0.024 | [9] -0.041 | gefitinib -0.036

TMEM164 (UniProt Q5U3C3)
Sequence of UniProt Q5U3C3 (Q5U3C3 whole entry, looked up): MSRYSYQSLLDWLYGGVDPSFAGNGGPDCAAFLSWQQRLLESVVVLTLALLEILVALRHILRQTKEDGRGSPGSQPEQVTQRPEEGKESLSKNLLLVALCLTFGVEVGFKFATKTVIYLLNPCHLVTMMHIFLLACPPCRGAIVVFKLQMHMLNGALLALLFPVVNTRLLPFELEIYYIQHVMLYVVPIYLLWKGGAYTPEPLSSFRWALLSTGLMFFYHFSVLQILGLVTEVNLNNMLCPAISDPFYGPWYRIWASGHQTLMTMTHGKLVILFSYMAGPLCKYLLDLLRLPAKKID
active: [4] -0.827
inactive: vemurafenib 0.179 | [1] 0.108 | barasertib 0.039 | [2] 0.176 | volasertib 0.08 | [3] -0.186 | [5] 0.262 | saracatinib 0.062 | sotrastaurin -0.084 | alvocidib -0.393 | Tubastatin A 0.05 | [6] -0.039 | defactinib 0.007 | [7] 0.333 | encorafenib -0.107 | [8] 0.185 | alisertib -0.075 | [9] 0.021 | gefitinib -0.063

TTC27 (UniProt Q6P3X3)
inactive: vemurafenib 0.015 | [1] 0.007 | barasertib 0.028 | [2] -0.07 | volasertib -0.074 | [3] 0.015 | [4] -0.085 | [5] -0.058 | saracatinib 0.055 | sotrastaurin 0.051 | alvocidib 0.012 | Tubastatin A -0.148 | [6] -0.049 | defactinib 0.023 | [7] -0.007 | encorafenib 0.028 | [8] 0.057 | alisertib 0.027 | [9] 0.012 | gefitinib 0.02

TUBB4B (UniProt P68371)
Sequence of UniProt P68371 (P68371 whole entry, looked up): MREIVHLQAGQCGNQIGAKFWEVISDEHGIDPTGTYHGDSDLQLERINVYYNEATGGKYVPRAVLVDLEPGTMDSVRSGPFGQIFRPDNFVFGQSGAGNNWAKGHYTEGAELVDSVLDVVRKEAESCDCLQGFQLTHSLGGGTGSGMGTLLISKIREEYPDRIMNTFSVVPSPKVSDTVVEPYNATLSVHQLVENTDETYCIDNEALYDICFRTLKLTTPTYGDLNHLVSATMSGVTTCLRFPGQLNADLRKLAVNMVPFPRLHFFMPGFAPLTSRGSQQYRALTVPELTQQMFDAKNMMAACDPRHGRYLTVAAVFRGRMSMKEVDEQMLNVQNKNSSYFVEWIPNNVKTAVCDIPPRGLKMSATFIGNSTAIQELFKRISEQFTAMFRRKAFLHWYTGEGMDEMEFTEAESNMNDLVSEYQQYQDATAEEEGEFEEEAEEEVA
inactive: vemurafenib 0.006 | [1] 0.004 | barasertib -0.092 | [2] -0.032 | volasertib -0.034 | [3] 0.005 | [4] -0.134 | [5] -0.011 | saracatinib 0.03 | sotrastaurin -0.021 | alvocidib 0.032 | Tubastatin A -0.017 | [6] 0.024 | defactinib 0.018 | [7] -0.039 | encorafenib -0.03 | [8] 0.067 | alisertib 0.019 | [9] -0.013 | gefitinib -0.028

TRIM23 (UniProt P36406)
Sequence of UniProt P36406 (P36406 whole entry, looked up): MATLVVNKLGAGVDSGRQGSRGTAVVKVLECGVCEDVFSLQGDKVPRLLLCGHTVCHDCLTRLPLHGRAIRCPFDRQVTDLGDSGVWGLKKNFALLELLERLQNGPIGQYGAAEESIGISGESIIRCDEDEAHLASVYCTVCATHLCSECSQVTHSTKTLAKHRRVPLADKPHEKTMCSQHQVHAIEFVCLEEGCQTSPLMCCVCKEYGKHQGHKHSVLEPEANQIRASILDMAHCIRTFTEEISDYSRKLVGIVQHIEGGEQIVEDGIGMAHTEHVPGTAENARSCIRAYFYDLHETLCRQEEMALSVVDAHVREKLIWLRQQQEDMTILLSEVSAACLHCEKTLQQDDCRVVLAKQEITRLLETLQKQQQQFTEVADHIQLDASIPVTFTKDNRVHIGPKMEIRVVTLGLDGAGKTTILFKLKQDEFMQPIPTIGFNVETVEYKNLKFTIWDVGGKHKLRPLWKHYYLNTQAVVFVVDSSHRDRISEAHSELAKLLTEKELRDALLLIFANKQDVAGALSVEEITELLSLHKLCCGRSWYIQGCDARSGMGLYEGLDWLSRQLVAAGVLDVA
inactive: vemurafenib 0.077 | [1] -0.038 | barasertib 0.119 | [2] 0.115 | volasertib -0.03 | [3] 0.316 | [4] -0.28 | [5] 0.073 | saracatinib 0.096 | sotrastaurin 0.01 | alvocidib -0.071 | Tubastatin A 0.023 | [6] 0.017 | defactinib -0.008 | [7] 0.354 | encorafenib -0.063 | [8] 0.06 | alisertib -0.014 | [9] 0.154 | gefitinib 0.057

TMEM87A (UniProt Q8NBN3)
Sequence of UniProt Q8NBN3 (Q8NBN3 whole entry, looked up): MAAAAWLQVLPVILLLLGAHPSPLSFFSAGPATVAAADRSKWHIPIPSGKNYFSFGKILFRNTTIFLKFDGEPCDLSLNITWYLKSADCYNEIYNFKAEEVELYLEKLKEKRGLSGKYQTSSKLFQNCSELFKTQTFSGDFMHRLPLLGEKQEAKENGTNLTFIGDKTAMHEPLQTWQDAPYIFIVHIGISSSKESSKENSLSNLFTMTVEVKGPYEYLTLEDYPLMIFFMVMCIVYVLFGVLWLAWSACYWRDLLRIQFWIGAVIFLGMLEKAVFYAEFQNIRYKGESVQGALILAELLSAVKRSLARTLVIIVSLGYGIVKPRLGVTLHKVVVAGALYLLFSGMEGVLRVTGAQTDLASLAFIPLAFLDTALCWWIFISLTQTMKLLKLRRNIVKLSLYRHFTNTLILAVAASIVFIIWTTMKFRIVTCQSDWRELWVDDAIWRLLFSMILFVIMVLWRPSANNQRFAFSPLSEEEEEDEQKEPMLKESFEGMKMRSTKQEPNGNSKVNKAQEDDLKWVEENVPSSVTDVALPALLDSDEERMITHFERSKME
active: [5] 0.332
inactive: vemurafenib 0.032 | [1] -0.007 | barasertib -0.025 | [2] 0.008 | volasertib -0.006 | [3] -0.026 | [4] -0.114 | saracatinib -0.001 | sotrastaurin 0.017 | alvocidib -0.076 | Tubastatin A -0.013 | [6] -0.012 | defactinib -0.006 | [7] -0.017 | encorafenib 0.022 | [8] -0.045 | alisertib -0.02 | [9] 0.015 | gefitinib 0.022

TSFM (UniProt P43897)
Sequence of UniProt P43897 (P43897 whole entry, looked up): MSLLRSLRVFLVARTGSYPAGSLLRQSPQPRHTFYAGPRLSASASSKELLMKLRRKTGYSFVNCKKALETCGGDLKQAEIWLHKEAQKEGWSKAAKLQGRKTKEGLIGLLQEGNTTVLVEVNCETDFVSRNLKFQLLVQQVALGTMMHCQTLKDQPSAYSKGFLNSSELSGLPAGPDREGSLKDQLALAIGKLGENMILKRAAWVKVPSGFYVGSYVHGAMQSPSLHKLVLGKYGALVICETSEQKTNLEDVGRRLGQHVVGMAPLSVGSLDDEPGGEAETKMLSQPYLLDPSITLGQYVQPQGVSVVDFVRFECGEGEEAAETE
inactive: vemurafenib -0.007 | [1] 0.005 | barasertib 0.031 | [2] -0.041 | volasertib -0.089 | [3] 0.006 | [4] 0.081 | [5] -0.05 | saracatinib -0.014 | sotrastaurin -0.012 | alvocidib 0.036 | Tubastatin A -0.088 | [6] 0.017 | defactinib 0.015 | [7] 0.01 | encorafenib -0.017 | [8] 0.13 | alisertib -0.021 | [9] 0.017 | gefitinib 0.018

TUBA4A (UniProt P68366)
Sequence of UniProt P68366 (P68366 whole entry, looked up): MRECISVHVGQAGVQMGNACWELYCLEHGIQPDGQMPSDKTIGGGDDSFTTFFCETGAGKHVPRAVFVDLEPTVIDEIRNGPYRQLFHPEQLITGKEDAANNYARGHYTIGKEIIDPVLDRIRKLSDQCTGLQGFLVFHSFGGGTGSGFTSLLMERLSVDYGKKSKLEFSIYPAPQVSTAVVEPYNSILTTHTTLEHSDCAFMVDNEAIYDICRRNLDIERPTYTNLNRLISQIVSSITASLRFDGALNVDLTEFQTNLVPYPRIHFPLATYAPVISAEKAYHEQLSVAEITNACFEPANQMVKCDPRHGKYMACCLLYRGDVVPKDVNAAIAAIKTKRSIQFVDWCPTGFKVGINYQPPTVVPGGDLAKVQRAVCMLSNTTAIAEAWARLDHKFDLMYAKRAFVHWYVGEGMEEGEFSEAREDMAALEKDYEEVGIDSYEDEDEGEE
inactive: vemurafenib 0.003 | [1] -0.045 | barasertib 0.028 | [2] -0.023 | volasertib -0.056 | [3] 0.033 | [4] -0.05 | [5] 0.003 | saracatinib -0.036 | sotrastaurin -0.039 | alvocidib 0.003 | Tubastatin A -0.068 | [6] 0.049 | defactinib 0.014 | [7] -0.001 | encorafenib -0.039 | [8] 0.125 | alisertib 0.027 | [9] 0.032 | gefitinib 0.007

UBR5 (UniProt O95071)
inactive: vemurafenib 0.004 | [1] 0.035 | barasertib 0.045 | [2] 0.006 | volasertib -0.031 | [3] 0.01 | [4] -0.029 | [5] 0.003 | saracatinib 0.019 | sotrastaurin -0.005 | alvocidib -0.011 | Tubastatin A -0.084 | [6] 0.002 | defactinib 0.016 | [7] 0 | encorafenib 0.025 | [8] -0.044 | alisertib -0.028 | [9] -0.005 | gefitinib 0.014

THADA (UniProt Q6YHU6)
inactive: vemurafenib -0.006 | [1] 0.007 | barasertib 0.038 | [2] -0.028 | volasertib -0.037 | [3] 0.019 | [4] -0.029 | [5] 0.02 | saracatinib 0.029 | sotrastaurin 0.037 | alvocidib -0.002 | Tubastatin A -0.165 | [6] 0.008 | defactinib 0.014 | [7] -0.013 | encorafenib 0.022 | [8] 0.031 | alisertib 0.01 | [9] 0.012 | gefitinib 0.001

TPM1 isoform 4 (UniProt P09493)
Sequence of UniProt P09493 (P09493 whole entry, looked up): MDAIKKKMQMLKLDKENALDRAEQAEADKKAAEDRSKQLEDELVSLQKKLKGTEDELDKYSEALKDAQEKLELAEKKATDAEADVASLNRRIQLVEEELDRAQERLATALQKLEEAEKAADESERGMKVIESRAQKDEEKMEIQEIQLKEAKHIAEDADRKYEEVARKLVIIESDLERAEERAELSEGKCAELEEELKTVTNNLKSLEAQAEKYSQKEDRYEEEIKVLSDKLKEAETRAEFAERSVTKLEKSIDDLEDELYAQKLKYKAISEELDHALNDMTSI
inactive: vemurafenib -0.049 | [1] -0.012 | barasertib -0.036 | [2] -0.018 | volasertib 0.033 | [3] 0.013 | [4] 0.106 | [5] -0.149 | saracatinib 0.031 | sotrastaurin -0.012 | alvocidib 0.017 | Tubastatin A 0.073 | [6] -0.013 | defactinib -0.031 | [7] -0.12 | encorafenib 0.02 | [8] -0.088 | alisertib 0.035 | [9] -0.012 | gefitinib 0.008
